Experimental findings from PubChem BioAssay AID720584 (National Center for Advancing Translational Sciences (NCATS), 2013) are described below.

This is one part of the list. Records with an inconclusive call do not appear. The source made the active and inactive calls. The call rests on the fitted dose curve; in most records, active means well fitted inhibition curve with a large enough effect; inconclusive means small, poorly fitted or top-dose-only effect; inactive means flat fitted curve, though single readings scatter.
Potency means the concentration at half of the fitted maximal effect.

The assay deals with Trypanosoma brucei pyruvate kinase (TbPYK). As to the kind of experiment: qHTS of Trypanosoma Brucei Inhibitors: Orthogonal Assay for Cherry-picked Compounds. Further: nearly all actives have a fitted effect of over 75% in size. Conditions: recombinant TbPYK, ADP-Glo luminescence, 60 min; series mostly up to 76.9 µM. From the text:
Members of the Trypanosomatidae family of parasitic protozoans cause a spectrum of diseases throughout the tropical and subtropical world. Sleeping sickness, caused by two subspecies of Trypanosoma brucei, is endemic to areas of sub-Saharan Africa, while Chagas' disease, a manifestation of Trypanosoma cruzi infection, is prevalent throughout Central and South America. In addition, many species of Leishmania are responsible for a range of cutaneous and visceral diseases, causing ulcers, destructive lesions and kalaazar, a lethal infection of the viscera. These diseases cause severe public health and economic burdens on populations that are often already caught in a tragic cycle of poverty, poor nutrition and disease. Collectively, parasites of the trypanosomatid family infect 30 million people worldwide (~500 million live in endemic areas), and account for ~130K deaths annually. Existing treatments have developed little in the past 50 years, and suffer from toxicity, poor efficacy and resistance; the goal of this project is to develop lead drugs that will be suitable for entry into pre-clinical trials. […] Glycolysis in axenically cultured T. cruzi, representing the intracellular pathogenic stage, is also essential for these parasites. {Engel, 1987} This project aims to discover and optimize selective inhibitors of the glycolytic enzyme pyruvate kinase (PYK) from Trypanosoma brucei, the parasite that causes sleeping sickness. […] Trypanosomatid PYKs show significant differences from their human counterparts including only 47-50% sequence identity and different allosteric and activation properties.{Callens, 1992} To this end, a qHTS was done against the MLSMR to discover inhibitors. To confirm activity of the cherrypicked compounds, an orthogonal assay was developed. While the primary qHTS provides a luminescence-based detection of TbPyK by measuring ATP production, the orthogonal assay will measure the amount of ADP substrate remaining. Decrease in activity signal indicative of inhibition of T. brucei proliferation is the desired outcome for this assay. NIH Molecular Libraries Probe Production Network [MLPCN] NIH Chemical Genomics Center [NCGC] Grant: MH095452 PI Name: Malcolm Walkinshaw, University of Edinburgh
Briefly, 2 uL of substrate/TbPYK buffer (all columns but column 4) are dispensed into Greiner white solid-bottom 1536-well assay plates. Column 4 gets just buffer without enzyme. Compounds are then transferred via Kalypsys pin tool equipped with 1536-pin array (10 nL slotted pins, V&P Scientific, San Diego, CA). Following addition of compound, 1 uL of ADP (130 uM final concentration, columns 1-48) is added to initiate the reaction. The plates are then incubated at room temperature for 60 minutes. ADP-Glo (Promega) reagent I is added (2.5 uL) and plates incubated for 10 minutes. ADP-Glo reagent II is then added (5 uL), followed by a 10 minute room temperature incubation, before being transferred to a ViewLux high-throughput CCD imager (PerkinElmer), wherein single end-point measurements of luminescence are acquired using a clear filter. All reagents are diluted in an assay buffer consisting of 50 mM TEA (pH 7.2), 100 mM KCl, 10 mM MgCl2, 0.05% BSA and 0.01% Tween-20.
For the molecule `Cc1nc2ccc(S(=O)(=O)NCC(=O)O)cc2s1`, the Potency is 11.2 µM (active). The same measure for `COc1cccc(C(=O)c2cc3ccc(O)cc3oc2=O)c1`: “inactive”. In the case of `COc1ccc(Cc2nnc(NS(=O)(=O)Cc3ccccc3)s2)cc1`, the Potency result is “inactive”. The same measure for `Cc1ccc(NC(=O)c2cc(-c3ccc(C)o3)nc3ccccc23)nc1`: 35.5 µM (active); for `NC(=O)c1c(Nc2nc3c(F)cccc3s2)sc2c1CCCC2`: 8.91 µM (active). Then `O=C(CSc1ccc(-c2ccco2)nn1)Nc1cccc(F)c1`, with 31.6 µM (active); and `O=C(CN1CCN(c2ccc(O)cc2)CC1)Nc1cc(S(=O)(=O)N2CCOCC2)ccc1Cl`, with 12.6 µM (active); and `Cc1cc(C#N)c(SCC(N)=O)nc1-c1ccc(F)cc1`, with 5.01 µM (active).

As for `COc1cccc(C(=O)Nc2ccc(N3CCCC3)cc2)c1`, the Potency result was “inactive”. `Cc1ccc(/C=C/C(=O)Nc2ccc([N+](=O)[O-])c(NC(=O)/C=C/c3ccc(C)o3)c2)o1`: the Potency was 20 µM (active). Take `N#Cc1c(N2CCCCC2)nc(N)c2c(N)nc(SCC(=O)O)cc12`: the Potency is 35.5 µM (active).

As to `Cc1c(C)c(C)c(S(=O)(=O)N2CCC3(CC2)OCCO3)c(C)c1C`, the Potency result is “inactive”. The same measure for `CC(=O)N1CC[n+]2c(-c3ccc([N+](=O)[O-])cc3)csc21`: 1.78 µM (active); for `CN(c1ccccc1)S(=O)(=O)c1cccc(NC(=O)Cc2ccc(Cl)cc2)c1`: 12.6 µM (active).

`O=c1[nH]c2ccccc2n2c(-c3ccccc3)nnc12`: the Potency was 0.1 µM (active). The same measure for `Cc1cc(C2=NNC(=Nc3ccc(S(=O)(=O)N4CCOCC4)cc3)SC2)c(C)n1CC1CCCO1` (stereo unspecified): 15.8 µM (active). The same measure for `O=C1C=CC(=O)N1c1ccc(N2CCCCC2)cc1`: 3.55 µM (active); for `COc1cc(C2CC(=O)N3CN(Cc4ccccc4)CSC3=C2C#N)ccc1OCc1ccccc1` (stereo unspecified): 0.447 µM (active); for `c1ccc(-c2nnc3n2NC(c2ccc4c(c2)OCO4)S3)cc1` (stereo unspecified): 0.141 µM (active). The same measure for `CSc1c(SCc2ccccc2)cnn(Cc2ccccc2)c1=O`: 14.1 µM (active).

Consider `COC(=O)/C=C\C(=O)Nc1cccc([N+](=O)[O-])c1`, for which the Potency was 17.8 µM (active).

In the case of `O=C(Nc1ccc(S(=O)(=O)N2CCOCC2)cc1)c1ccc2ncsc2c1`, the Potency is 15.8 µM (active). Then `Oc1c(CN2CCOCC2)ccc(CN2CCOCC2)c1O`, with 7.08 µM (active). The same measure for `O=C(COC(=O)c1ccccc1)c1ccc2c(c1)OCCO2`: “inactive”; for `Cc1cccc(-n2c(N)c(C(=O)N3CCN(C)CC3)sc2=S)c1`: 5.01 µM (active).

With `Cc1nonc1C(=O)N/N=C/c1ccc(O)cc1`, the Potency entry was “inactive”. As for `O=C(CSc1nnc(-c2ccco2)n1CC1CCCO1)c1ccccc1` (stereo unspecified), the Potency was 35.5 µM (active).

In the case of `Cc1ccc(C)c2c1cc(C)c1nnc(SCC(=O)Nc3cccc(C(=O)O)c3)n12`, the Potency was 1 µM (active). The same measure for `O=C(CCCCCn1c(=S)[nH]c2ccsc2c1=O)NC1CCCCC1`: 14.1 µM (active); for `C=CCn1c(=S)[nH]c2scc(-c3ccco3)c2c1=O`: 17.8 µM (active); for `COCCNC(=O)Nc1ccc2nc(-c3ccco3)c(-c3ccco3)nc2c1`: 8.91 µM (active).
